Assay results reported in PubChem BioAssay AID1578 (Sanford-Burnham Center for Chemical Genomics, 2009).
About 3,000 (1%) of roughly 290,000 compounds were called active. Rule as the data show it: active = inhibition mostly above about 36% (no sharp cut-off); inactive = mostly below about 34%. This excerpt belongs to a sample that is enriched for actives.

Test: inhibition of NOD1-driven NF-kB reporter – cell-based, luminescence, uHTS, primary screen (AID 1578);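 also: HEK-293T reporter cells stimulated with the NOD1 agonist gamma-tri-DAP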
Conditions: NOD1-driven NF-kB luciferase reporter cells, at 4 µM, stronger effect = higher value

Row | SMILES | inhibition
1 | Cc1ccc2sc(NNC(=O)c3cc(-c4cccs4)nc4ccccc34)nc2c1C | -36.7% (inactive)
2 | O=C1NN(c2ccccc2)C(=O)/C1=C\c1cccn1-c1ccc(Cl)c([N+](=O)[O-])c1 | 86.9% (active)
3 | COc1ccc(NC2=NC(=S)N(c3ccccc3C)C23CCCCC3)cc1 | -2.5% (inactive)
4 | Cc1ccc(S(=O)(=O)/N=C(\CCl)N2CCOCC2)cc1 | 72.3% (active)
5 | Cc1ccc(CC(=O)Nc2ncc([N+](=O)[O-])s2)cc1 | -37.4% (inactive)
6 | O=C(CCNS(=O)(=O)/C=C/c1ccccc1)NCCc1c[nH]c2ccccc12 | -0.1% (inactive)
7 | CCCc1cc(=O)n2[nH]c(NC(=O)c3ccco3)nc2n1 | 1.1% (inactive)
8 | Cc1ccc(-c2cc(C(F)(F)F)c(C#N)c(=O)[nH]2)cc1 | 1.8% (inactive)
9 | COc1ccc(NC(=O)c2cc(S(=O)(=O)N3CCOCC3)cn2C)c(OC)c1 | -19% (inactive)
10 | COc1ccc(-c2csc(NC(=O)CN3C(=O)CCC3=O)n2)cc1 | -30.6% (inactive)
11 | CC(C)CC(C(=O)N1CCc2ccccc2C1)N1C(=O)c2ccccc2C1=O (stereo unspecified) | 5.4% (inactive)
12 | CCOP(=O)(OCC)C(NC(C)=O)C(=O)c1ccccc1 (stereo unspecified) | -30.2% (inactive)
13 | COc1cc2c(cc1OC)C(c1ccccc1)N(C(=O)CCl)CC2 (stereo unspecified) | 43.6% (inactive)
14 | Cc1ccc(S(=O)(=O)N2CCOC23CCN(C(=O)c2ccc(Cl)cc2Cl)CC3)cc1 | -26.1% (inactive)
15 | COc1cccc2c1OC1(C)CC2NC(=O)N1c1cccc(C(=O)N2CCN(c3ccccn3)CC2)c1 (stereo unspecified) | -17.8% (inactive)
16 | O=C(C1COc2ccccc2O1)N1CCc2ccccc2C1 (stereo unspecified) | 45.7% (active)
17 | Cn1c(SCC(=O)NCCc2ccccc2)nnc1-c1ccncc1 | -5.8% (inactive)
18 | O=C(Nc1cccc(Cl)c1)Nc1cccc(C(=O)O)c1 | -9.6% (inactive)
19 | COCCNC(=O)CCCC(=O)NCCOC | -16.8% (inactive)
20 | Cc1ccc2cc3cc(C(=O)NC4CCCCC4)oc3nc2c1 | -36.4% (inactive)
21 | Oc1ccc(-c2nc3c4c(ncn3n2)-c2ccccc2CC42CCCC2)cc1 | 99.8% (active)
22 | CN(C)C(CNC(=O)/C=C/c1cccc(Cl)c1)c1ccccc1 (stereo unspecified) | -22.7% (inactive)
23 | CCN(CC)S(=O)(=O)c1ccc(OC)c(NC(=O)CC2CCCC2)c1 | -26.7% (inactive)
24 | CC(c1ccco1)N(C(=O)C12CC3CC(CC(C3)C1)C2)c1ccccn1 (stereo unspecified) | 17.1% (inactive)

Row | SMILES | inhibition
25 | Cc1cccc(Oc2ccc(N)cc2)c1 | -25.9% (inactive)
26 | O=C1NC(=S)S/C1=C\c1ccc(SCc2ccccc2)o1 | 91.8% (active)
27 | CCN(CC)Cc1c(O)ccc2c([N+](=O)[O-])c(C)n(-c3ccc(OC)cc3)c12 | -5.7% (inactive)
28 | O=C(Nc1ccc(O)cc1)c1cc2ccccc2c(=O)s1 | -2.1% (inactive)
29 | COC(=O)c1c(C)oc(C)c1S(=O)(=O)NCc1ccc(OC)cc1 | -3.5% (inactive)
30 | C=CCC1(CC=C)CCCN1C(=O)c1cc(COc2ccc(F)c(F)c2)on1 | -18.8% (inactive)
31 | CC(Oc1ccccc1)c1ccnc2nc(/N=C/N(C)C)nn12 (stereo unspecified) | -24.9% (inactive)
32 | Cc1ccc(Sc2ccc(NC(=O)CCl)cc2)cc1C | 21.2% (inactive)
33 | CN(CCCCCCCCC(=O)/C=N/O)Cc1ccccc1 | -3.1% (inactive)
34 | O=S(=O)(Nc1cccc(S(=O)(=O)N2CCCCCC2)c1)c1ccccc1 | -11.7% (inactive)
35 | COc1ccc(OCc2cccc(C(=O)Nn3cc([N+](=O)[O-])cn3)c2)cc1 | 50.9% (active)
36 | CC(=O)c1ccc(NC(=O)c2cnsn2)cc1 | 44.1% (inactive)
37 | O=C(NC(=S)Nc1cccc2[nH]ncc12)c1ccccc1 | 68.4% (active)
38 | O=C1CCc2cc(S(=O)(=O)NC(Cc3ccccc3)C(=O)NC3CCCC3)ccc2N1 (stereo unspecified) | -11.4% (inactive)
39 | COc1ccc(S(=O)(=O)N(C)C)cc1NC(=O)COC(=O)CC1CCCC1 | 41.4% (active)
40 | COCCn1nnnc1C(c1ccccn1)N1CCN(c2cc(Cl)ccc2C)CC1 (stereo unspecified) | -10.8% (inactive)
41 | COc1cc(C(=O)Nc2ccc(Nc3ccccc3)cc2)cc(OC)c1OC | -1.1% (inactive)
42 | COc1ccc(C(=O)NCCN2C(=O)S/C(=C\c3cccnc3)C2=O)cc1[N+](=O)[O-] | 1.6% (inactive)
43 | C/C(O)=c1/ccc2cccc3nc(C)nc1c23 | -3.6% (inactive)
44 | CCNC(=S)N/N=C/c1cn(Cc2ccc(F)cc2)c2ccccc12 | 10.8% (inactive)
45 | CCCc1ccc(-c2ccc(/C=C/C(=O)O)cc2)nc1 | 76.4% (active)
46 | O=C1C(=O)N(CCCN2CCOCC2)C(c2ccc([N+](=O)[O-])cc2)/C1=C(/O)c1ccc2c(c1)OCO2 (stereo unspecified) | -24.9% (inactive)
47 | Cc1cccc2nc(CSc3nc4[nH]ncc4c(=O)n3-c3ccccc3Cl)cc(=O)n12 | 6.5% (inactive)
48 | C[C@@H](O)C1NC(=O)[C@H](CCCCN)NC(=O)c2cc([N+](=O)[O-])cc(I)c2NCCC[C@@H](C(N)=O)NC1=O (stereo partly specified) | -16% (inactive)

Row | SMILES | inhibition
49 | Cc1ccc2c(c1)sc1ncc(NC(=O)c3ccc(F)cc3)c(=O)n12 | -34.8% (inactive)
50 | CC(C)c1cccc(C(C)C)c1NC(=O)CN1CCCC1 | -21.2% (inactive)
51 | O=C(O)c1cccc(NC(=O)c2cc(NC(=O)c3ccccc3)cc(NC(=O)c3ccccc3)c2)c1 | 12.6% (inactive)
52 | CN(Cc1ccccc1)S(=O)(=O)c1nnc(NC(=O)c2ccccc2)s1 | 1.1% (inactive)
53 | O=C(COC(=O)c1ccco1)NC1CCCC1 | -23.8% (inactive)
54 | c1coc(C2=NCCc3ccccc32)c1 | -18% (inactive)
55 | CCC(CCC(=O)Nc1nncs1)C(=O)O (stereo unspecified) | 0.6% (inactive)
56 | O=C(O)COc1ccc(Br)cc1C(c1c(C(=O)O)[nH]c2ccccc12)c1c(C(=O)O)[nH]c2ccccc12 | -18.7% (inactive)
57 | CCc1oc2ccccc2c1C(=O)CCN1CCCCC1 | 39.5% (inactive)
58 | O=C(c1ccccc1)N1CCC(c2nc(-c3ccc(S(=O)(=O)N4CCOCC4)cc3)no2)CC1 | 18.2% (inactive)
59 | CCOC(=O)C1CCCN(CCC(=O)Nc2cccc(C)c2)C1 (stereo unspecified) | -37.8% (inactive)
60 | CN(C)S(=O)(=O)c1ccc(-c2csc(N/N=C/c3ccc(O)cc3)n2)cc1 | 12.3% (inactive)
61 | COc1ccc(Br)cc1C(=O)NC(=S)Nc1ccc2[nH]c(=O)[nH]c2c1 | -35.1% (inactive)
62 | O=C(O)C1CC1(c1ccccc1)c1ccccc1 (stereo unspecified) | -21.6% (inactive)
63 | COc1ccc(-c2cc(C(F)(F)F)nc(S(=O)(=O)CCCC(=O)Nc3cc(C)on3)n2)cc1OC | 32.1% (inactive)
64 | COc1cccc(-c2nc(CS(=O)CC(=O)NCc3ccccc3)c(C)o2)c1 (stereo unspecified) | -4.3% (inactive)
65 | O=S(=O)(Nc1cc(Sc2ncn[nH]2)c(O)c2ccccc12)c1ccccc1 | -1.5% (inactive)
66 | COCCCNC(=O)Cn1c(=O)n(Cc2ccc(F)cc2)c(=O)c2sccc21 | -8.2% (inactive)
67 | CCOc1cccc(CNc2ccc(O)cc2)c1OCc1ccc(Cl)cc1 | 22.1% (inactive)
68 | NC(=O)c1ccc(Oc2ccc(Cl)cc2)c([N+](=O)[O-])c1 | 2.7% (inactive)
69 | Cc1nc2c(=O)n(C)c(=O)n(C)c2nc1Cl | 94.4% (active)
70 | COc1ccc(C(C)NC(=S)NCc2ccc(F)cc2)cc1 (stereo unspecified) | 55.1% (active)
71 | O=C(NC1CCCCCC1)c1cc(S(=O)(=O)N2CCCCC2)ccc1N1CCOCC1 | -7.1% (inactive)
72 | O=C(Cn1c(=O)oc2cc(S(=O)(=O)N3CCCC3)ccc21)N1CCN(c2ccccn2)CC1 | -8% (inactive)

Row | SMILES | inhibition
73 | COc1ccc2cc(C#N)c(Cl)nc2c1 | -29.7% (inactive)
74 | COC(=O)c1cc(C)nc2c1C(=O)C(=O)C=C2N1CCOCC1 | -6.2% (inactive)
75 | O=C(CSCc1ccccc1)NNc1c(F)c(F)cc(F)c1F | 34.4% (active)
76 | Cc1[nH]n(C(N)=S)c(=O)c1N=Nc1ccc(Br)cc1 | -21.9% (inactive)
77 | O=C1c2ccccc2C(=O)C12OC2c1cccc2ccccc12 (stereo unspecified) | -22.4% (inactive)
78 | COCC(=O)N1CCC(n2nnc3cc(C(F)(F)F)ccc32)CC1 | -11.5% (inactive)
79 | COc1ccc(Nc2nc(-c3ccc(OC)cc3)cs2)cc1 | -34.6% (inactive)
80 | Cn1c(O)c(C2=c3ccccc3=NC2=O)[nH]c1=S | 7.1% (inactive)
81 | CC1CN(Cc2c(O)ccc3c(=O)c(-c4ccccc4)coc23)CC(C)O1 (stereo unspecified) | -13.3% (inactive)
82 | CN(C)c1nc(C(F)(F)F)cc(=O)[nH]1 | -21.2% (inactive)
83 | CC(C)N1CC(C(=O)Nc2ccc(Cl)c([N+](=O)[O-])c2)CC1=O (stereo unspecified) | -8.3% (inactive)
84 | Cc1cccc(NC(=S)NC(=O)c2oc3ccccc3c2C)n1 | -35.5% (inactive)
85 | CCN(CC)c1ncnc2ccc(Br)cc12 | 67.5% (active)
86 | CCn1c(CNC(=O)Cc2ccc(OC)cc2)nnc1SCC(=O)Nc1nccs1 | -10.4% (inactive)
87 | Cc1ccc(Nc2nc(-c3ccccc3)cs2)nc1 | -37% (inactive)
88 | COCCN1C(=O)C(CC(=O)Nc2ccc(C(C)=O)cc2)SC1=Nc1ccccc1 (stereo unspecified) | 4.5% (inactive)
89 | Cc1ccc(CSC2=NCCN2C(=O)C(C)Oc2ccccc2)cc1 (stereo unspecified) | -38.3% (inactive)
90 | Cc1oc(-c2ccccc2Cl)nc1CN1CCCCC1CO (stereo unspecified) | -13.9% (inactive)
91 | COC(=O)c1cn(NC(=O)c2cc([N+](=O)[O-])ccc2F)c(=O)c2ccccc12 | 78% (active)
92 | COc1ccccc1C(=O)Nc1ccccc1C(=O)NCc1ccco1 | 25.7% (inactive)
93 | O=C(c1ccccc1)N1CCCCC(Cl)C1=O (stereo unspecified) | -29.3% (inactive)
94 | COC(=O)COc1ccc2c(-c3ccc(OC)cc3)cc(=O)oc2c1 | 1.6% (inactive)
95 | O=C(NCC(=O)N(c1ccc(Cl)cc1)C(C(=O)NC1CCCC1)c1cccnc1)c1ccco1 (stereo unspecified) | 6% (inactive)
96 | Cc1nn(Cc2ccc(F)cc2)c(C)c1NC(=O)CCCn1nc([N+](=O)[O-])cc1C | -34.8% (inactive)
